# DT40 TDP1 no CPT: qHTS for Inhibitors of human tyrosyl-DNA phosphodiesterase 1 (TDP1): qHTS in cells in absence of CPT; actives 15% (n = 420,000); DT40 Tdp1-/- hTDP1 cells, no CPT, ATP luminescence, 48 h; Potency, µM (titrated, usually from 46.2 µM), for the others: at the top dose activity change, negative = growth inhibition, most hits filed as inhibitors; also: potency is read from the fitted curve at half-maximal effect; nearly all actives have a fitted effect of over 55% in size
#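 DT40 Tdp1-/-;hTDP1 cells, no CPT (DMSO vehicle only), 400 cells/well; compounds pin-transferred; ≥48 hr, 37 °C; CellTiter-Glo 30 min RT dark, luminescence read.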
# HT1080 IDH1KD tx: kills HT-1080 cells with IDH1 knockdown. actives 2% (n = 360,000). Potency, µM (series often up to 46.1 µM), for inactives: at the top dose activity, negative = toxicity, usual class: cytotoxic. HT-1080 IDH1 knockdown viability, ATP luminescence, 48 h;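 also: potency is read from the fitted curve at half-maximal effect; 0% = DMSO wells and -100% = cell-free medium wells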
#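 Luminescent ATP read-out (CellTiter-Glo, 10 min at room temperature) after 48 h compound exposure at 37 °C gave viability of IDH1-knockdown HT-1080 cells. Activity was normalised to DMSO and cell-free wells, then fitted as concentration-response curves.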
# TDP1 cell CPT: DT40-hTDP1 cell growth loss with CPT. chicken DT40 Tdp1-/-;hTDP1 cells + 20 nM CPT, ATP luminescence, 48 h. Potency, µM (top dose mostly 46.2 µM), inactives show at the top dose activity change, negative = growth inhibition, usual class: inhibitors. AID 686979. actives 12% (n = 420,000); also: potency is read from the fitted curve at half-maximal effect; nearly all actives have a fitted effect of over 55% in size
#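 Cell growth measured by CellTiter-Glo luminescence after a minimum 48 h, 37 C compound exposure with 20 nM CPT in Tdp1-knockout DT40 cells stably expressing hTDP1, seeded 400/well; qHTS titration format.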
# IL-1B inflam inh: inhibitors of inflammasome signaling (IL-1 beta secretion); THP-1 LPS/ATP IL-1B secretion, AlphaLISA, 16 h; hits give low values; activity change, % at 57.5 µM; actives 4.7% (n = 360,000); AID 743279; in the data active = activity change below about -50%; inconclusive = mostly about -30% to -49%
#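 Secreted IL-1B measured by AlphaLISA bead assay after 16 h compound exposure of THP-1 cells; compounds (final up to 57.5 uM) added 1 h before LPS (250 ng/mL) and ATP (1.25 mM) stimulation; lower signal means less secretion.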
# HT1080-NT tox: kills 2HG-producing HT-1080-NT fibrosarcoma cells; actives 1.6% (n = 360,000); Potency, µM (top dose mostly 46.1 µM), inactives show at the highest dose activity, negative = less viability, usual class: cytotoxic; AID 686970; HT-1080-NT fibrosarcoma viability, CellTiter-Glo ATP luminescence, 48 h;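 also: NT is the 2HG producing partner of a matched IDH1 knockdown line; potency is read from the fitted curve at half-maximal effect; 0% = DMSO-treated cells and -100% = media-only wells without cells; nearly all actives have a fitted effect of over 55% in size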
#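 HT-1080-NT; 750 cells/well; 5% FBS RPMI; 48 h compound, 37 degrees C; CellTiter-Glo luminescence; curve fitting and curve-class assignment.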
# Starred values were filed as active, the others as inactive; i = inactive; ? = inconclusive; . = no result shown; ! = not confirmed by another sample; [ ] = dose if it differs, or a comment. Shown are actives, neighbours in structure and some others; about 19% of the full set was active somewhere. Unless noted, calls follow the shape of the dose curve; as a rule, active = well fitted curve in the direction sought with a large enough effect; inconclusive = small, poorly fitted or top-dose-only effect, or another doubt; inactive = no such curve, though single readings can be large; an effect the other way counts as inactive or inconclusive. Unless noted, % is scaled to controls: 0 for no effect and ±100 for the full control effect.
SMILES,DT40 TDP1 no CPT,HT1080 IDH1KD tx,TDP1 cell CPT,IL-1B inflam inh,HT1080-NT tox
Cc1ccc(-c2nc3cnccn3c2Nc2ccc3c(c2)OCO3)cc1,?,-16%,?,85,-1%
Nc1nc(SCc2ccccc2)c2ncn(Cc3ccccc3)c2n1,?,-8%,?,-64*,-4%
COc1ccc(CNC(=O)C2(CC3CC(c4ccccc4)=NO3)CCN(C(=O)CCCCCBr)CC2)cc1 (configuration not stated),?,-4%,9.2µM*,-9,-6%
COc1ccc(C(=O)N2CCC3(CCCN(Cc4ccccc4)C3)CC2)cc1,-27%,.,-4%,.,.
Cc1ccccc1Cc1c(C)nc2c(C(=O)NCc3ccc4c(c3)OCO4)cnn2c1C,?,2%,18µM*,0,-11%
CCC1CN(Cc2cccc3nccnc23)Cc2cc(OC)ccc2O1 (configuration not stated),?,.,2%[9.04 µM],.,.
c1ccc(COc2ccc(CNCc3cccs3)cc2)cc1,13µM*,?,?,-8,?
CCCCCCCCCCC/C=C\C(C)(C)/C=C\CCCC(=O)O,-25%[4.12 µM],.,-1%[4.12 µM],.,.
CC1=Nc2cc(C(=O)NC(C)C)ccc2Sc2ccc(C)cc21,4.1µM*,.,4.6µM*,.,.
CCOC(=O)c1c(NC(=O)/C=C\C(=O)O)sc(C)c1-c1ccccc1,?,?,?,-99*,?
O=C(CSc1nc2ccccc2s1)Nn1cnnc1,7%,-7%,18µM*,22,2%
CCN(CC)C1CCN(C(=O)c2cnn(-c3nccc(-c4ccco4)n3)c2C(C)C)C1 (configuration not stated),1%,.,-1%[9.04 µM],.,.
c1ccc(Nc2ccccc2Nc2ccccn2)nc1,5%,13%,-4%,-9,5%
C[C@H](/C=C/[C@H](C)C(C)(C)O)[C@H]1CC[C@H]2/C(=C/C=C3C[C@@H](O)C[C@H](O)C3)CCC[C@]12C,-15%,.,-27%,.,.
CCn1c(SCC(=O)N2CCCCCC2)nc2c([nH]c3ccccc32)c1=O,-11%,-3%,-18%,i,-4%
Cc1ccc(NC(=S)/N=C(\N)Nc2nc(C)c3ccccc3n2)cc1C,?,-22%,?,19,-3%
COc1ccc(-c2cc(C)no2)cc1S(=O)(=O)NCc1ccc(OC(C)C)cc1,18µM*!,-4%,?,49,7%
CCOc1ccc2[nH]c3c(N4CCN(C(=O)c5ccco5)CC4)ncnc3c2c1,13µM*,?,16µM*,-11,?
N#CCCN(C(=O)COC(=O)CCc1c[nH]c2ccccc12)c1ccccc1,-12%,-1%,1%,-12,1%
COc1ccc(NC(=O)c2oc3c(c2C)-c2nn(Cc4ccccc4Cl)cc2CC3)cc1OC,21µM*,.,21µM*,.,.
O=C1CC(c2cccc(Cl)c2Cl)c2cc3c(cc2N1)OCCO3 (configuration not stated),21µM*,.,?,.,.
CCCCNc1c(-c2ccc(SC(C)CC)c(OC)c2)nc2ccc(C)cn12 (configuration not stated),6.5µM*,?,5.8µM*,-93*,-16%
CC1CCN(CCCOc2ccc(OCc3ccccc3)cc2)CC1,?,?,?,-6,?
Cc1cc(NCc2ccccc2Cl)n2cnnc2n1,9.2µM*,.,12µM*,.,.
N#C/C(=C\c1c(Oc2ccc(F)cc2)nc2ccccn2c1=O)c1nc2ccccc2s1,12µM*,.,?,.,.
SMILES,DT40 TDP1 no CPT,HT1080 IDH1KD tx,TDP1 cell CPT,IL-1B inflam inh,HT1080-NT tox
COc1ccc(-n2c3c(c(=O)[nH]c2=O)C(C(F)(F)F)(C(F)(F)F)N=C(CC(C)C)N3)cc1,-16%,-17%,-25%,13,4%
O=C(Nc1cccc(F)c1)C1CCN(C(=O)NCc2ccccc2)CC1,4%,0%,-9%,8,-9%
O=C(NNC1=NCCC1)C1CC1,14%,9%,-3%,5,10%
Cc1ccc(CSC2=Nc3ccccc3C3=NC(CC(=O)NCc4cccs4)C(=O)N23)c(C)c1 (configuration not stated),21µM*,.,15µM*,.,.
Cc1ccc2nc(-c3cccc(Cl)c3)c(Cc3cccc(F)c3)n2c1,?,4%,?,0,17%
COCCOc1cc2ncnc(N3CCC(C(=O)O)CC3)c2cc1OCCOC,-3%,14%,0%,10,13%
Cc1ccsc1/C=N/NC(=O)Cc1ccc(Cl)cc1,?,-13%,?,0,-16%
CCOC(=O)c1oc2c(c1C)-c1nn(Cc3c(F)cccc3Cl)cc1CC2,?,.,-1%,.,.
Clc1ccc(CN2CCN(c3ncnc4sc5c(c34)CCCC5)CC2)cc1Cl,23µM*,.,21µM*,.,.
COc1cccc(Nc2sc(C(=O)c3ccc(F)cc3)c(N)c2C(=O)NCc2ccc(Cl)cc2)c1,21µM*,.,-95%,.,.
CCCCC1=CC2=C(c3ccco3)C(=O)C(C)(OC(=O)c3ccc(OC)cc3)C(=O)C2=CN1C1CCCCC1 (configuration not stated),4.6µM*,-3%,4.6µM*,-14,14%
CCOc1ccc(-n2nc3cc(C)c(NC(=O)CC)cc3n2)cc1,-5%,.,-21%,.,.
O=C(Nc1cccc(Cl)c1)Nc1nnc(CC2=CCCCC2)s1,18µM*,-1%,4.6µM*,43,-1%
COc1cc(/C=C2/SC(=O)N(Cc3ccccc3)C2=O)ccc1OCc1ccncc1,12µM*,3%,16µM*,?,6%
Cc1ccc(SCCC(=O)Nc2ccc(Br)c(C)c2)cc1,6%,-3%,7%,-108*,-1%
Cc1cccn2c(=O)c3cc(C(=O)NC4CCCCC4)n(C)c3nc12,3.3µM*,3%,4.6µM*,-6,20%
C=CCOC(=O)C(C#N)c1nc2ccccc2nc1N1CCC(C(=O)OCC)CC1 (configuration not stated),18µM*,2%,?,-17,-9%
O=C(Nc1cccc(C(F)(F)F)c1)c1cccc(NS(=O)(=O)c2ccc(O)c(C(=O)O)c2)c1,0%,3%,12%,7,0%

# From PubChem BioAssay
